Most compounds without a hit are left out; they make up all but 0.91% or so of the library.
TRb SRC2 PPI: inhibitors of human thyroid hormone receptor beta-SRC2 interaction; Potency, µM (doses to about 106 µM), for the others: at the top dose activity change, negative = inhibition, actives largely listed as inhibitors; AID 1469; TRbeta-SRC2 peptide binding, fluorescence polarization; receptor liganded with 1 µM T3; hit rate 0.065% among 280,000; P10828;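 note: plate controls were bound peptide for no effect and peptide without receptor for full effect; nearly all actives have a fitted effect of over 50% in size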
Target sequence (P10828 whole entry, looked up): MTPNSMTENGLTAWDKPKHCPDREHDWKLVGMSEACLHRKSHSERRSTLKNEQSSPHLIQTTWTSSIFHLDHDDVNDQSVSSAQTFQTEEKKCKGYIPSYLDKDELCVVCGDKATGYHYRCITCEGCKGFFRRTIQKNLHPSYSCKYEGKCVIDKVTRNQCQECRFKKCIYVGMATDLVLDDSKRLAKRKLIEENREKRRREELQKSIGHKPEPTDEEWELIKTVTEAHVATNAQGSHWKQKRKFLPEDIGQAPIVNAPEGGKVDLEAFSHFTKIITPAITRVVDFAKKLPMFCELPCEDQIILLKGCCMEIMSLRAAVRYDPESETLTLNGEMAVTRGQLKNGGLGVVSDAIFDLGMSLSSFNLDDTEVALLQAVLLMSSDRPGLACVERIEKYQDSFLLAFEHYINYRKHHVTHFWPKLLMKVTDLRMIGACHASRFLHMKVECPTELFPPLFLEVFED
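Human TRb LBD (0.6 uM) plus Texas Red-labeled SRC2 peptide (20 nM), 1uM T3, 5% DMSO, 5 hr at ambient temperature. Decreased polarization (555/632 nm) flags inhibition; data normalized to free and bound peptide controls.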
APEX1 inh: APE1 (human) endonuclease inhibition | P27695 | recombinant APE1, TAMRA/BHQ-2 abasic DNA cleavage fluorescence | Potency, µM (highest dose often 65.8 µM), for inactives: at the top dose activity change, negative = inhibition, hits mostly inhibitors | hit rate 0.35% among 350,000;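 note: plate controls were vehicle for no effect and reference inhibitor for full effect; nearly all actives have a fitted effect of over 55% in size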
Target sequence (P27695 whole entry, looked up): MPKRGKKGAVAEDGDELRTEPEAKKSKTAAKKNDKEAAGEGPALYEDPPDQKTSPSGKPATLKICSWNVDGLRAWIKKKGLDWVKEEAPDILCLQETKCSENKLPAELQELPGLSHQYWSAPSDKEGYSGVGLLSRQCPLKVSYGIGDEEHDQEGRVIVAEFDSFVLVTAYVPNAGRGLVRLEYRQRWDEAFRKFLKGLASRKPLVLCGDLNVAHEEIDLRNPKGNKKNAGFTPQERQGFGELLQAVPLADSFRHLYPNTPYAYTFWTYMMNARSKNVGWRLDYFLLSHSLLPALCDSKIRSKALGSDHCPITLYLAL
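APE1 at 0.75 nM preincubated 15 min at room temperature with compound. Reaction then started with 50 nM double-stranded THF-abasic substrate labelled with TAMRA/BHQ-2, and 525/598 nm fluorescence read kinetically. Activity taken as third-minus-first read difference, normalized to DMSO and NSC13755 controls.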
BLM helicase inh: blocks DNA unwinding by human BLM helicase | P54132 | recombinant BLM DNA unwinding, fluorescence dequenching | Potency, µM (top dose mostly 56.1 µM), inactives show at the top dose activity change, negative = inhibition, hits mostly inhibitors | hit rate 0.2% among 350,000;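 note: plate controls were vehicle for no effect and no enzyme for full effect; nearly all actives have a fitted effect of over 35% in size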
TR SRC2 fluor cs: counter-screen for TRb-SRC2 inhibitors: fluorescence interference; TRb/SRC2 Texas Red total fluorescence interference; Potency, µM (highest dose often 106 µM), without a hit: at the top dose fluorescence change, negative = quenching; hit rate 0.29% among 280,000; active = well fitted curve in either direction with a large enough effect; inconclusive = small, poorly fitted or top-dose-only effect
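Human TRβ ligand-binding domain (0.6 uM) and Texas Red SRC2 peptide (20 nM) in Tris buffer with 1 uM T3 and 5% DMSO were incubated with pinned compound for 5 hr at ambient temperature. Total fluorescence was computed as S + 2P (555/632 nm).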
RECQ1 helicase: blocks DNA unwinding by human RECQ1; RECQ1 DNA unwinding, red fluorescence kinetic read; P46063; hit rate 0.54% among 240,000; Potency, µM (series often up to 57.3 µM), for the others: at the top dose activity, negative = inhibition, actives largely listed as inhibitors;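 note: plate controls were vehicle for no effect and no enzyme for full effect; nearly all actives have a fitted effect of over 30% in size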
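50 nM RECQ1T1 preincubated 15 min with compound in Tris pH 8.0 buffer with MgCl2, DTT, Tween-20 and 2.5 ug/ml poly(dI-dC); started with 200 nM TAMRA/BHQ-2 forked duplex and 2 mM ATP. Unwinding read as fluorescence (525/598 nm), two reads 2 h apart.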
WRN inhibitor: blocks human WRN helicase. Q14191. WRN helicase unwinding, fluorescent forked duplex, kinetic. Potency, µM (titrated, usually from 114 µM), inactives show at the highest dose activity change, negative = inhibition, actives largely listed as inhibitors. hit rate 0.46% among 360,000. AID 651768; note: nearly all actives have a fitted effect of over 55% in size
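WRN at 20 nM final was preincubated with compound for 15 min at room temperature; reaction started with 100 nM forked duplex oligonucleotide carrying fluorophore and quencher plus 2 mM ATP (final). Unwinding followed kinetically by red fluorescence (ex 525/em 598 nm).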
Starred values were filed as active, the others as inactive; i = inactive; ? = inconclusive; · = no result given; ! = not active in a repeat; [ ] = another dose, or the depositor's remark. Unless noted, calls come from the whole dose curve; as a rule, active = well fitted curve in the direction sought with a large enough effect; inconclusive = small, poorly fitted or top-dose-only effect, or another doubt; inactive = no such curve, though single readings can be large; an effect the other way counts as inactive or inconclusive. Unless noted, % is set by controls: 0 for no effect and ±100 for the full control effect; potency is the fitted concentration of half-maximal effect.

SMILES	TRb SRC2 PPI	APEX1 inh	BLM helicase inh	TR SRC2 fluor cs	RECQ1 helicase	WRN inhibitor
O=C1NN(c2ccccc2)C(=O)/C1=C/c1coc2ccccc2c1=O	-3%	5%	-10%	1%	-3%	?
CCCn1cc(S(=O)(=O)c2cc(C)ccc2C)c(=O)c2cc(F)c(N3CCOCC3)cc21	?	·	2%	25µM*[quencher]	·	·
CC(C(=O)Nc1ccc(C(=O)O)c(O)c1)N1C(=O)/C(=C\c2ccco2)SC1=S (stereo unspecified)	·	21µM*	41%	·	·	40µM*
O=C(O)c1ccc2c(c1)[C@@H]1C=CC[C@@H]1[C@H](c1ccccn1)N2	·	·	·	·	·	35µM*
COc1cc(-c2coc3cc(OC)c(OC)c(OC)c3c2=O)cc(OC)c1OC	-3%	-1%	4%	0%	-3%	·
CC1O[C@@H](OC2C(COC3OC(CO)C(O)[C@H](O)C3O)OC(OC3CC[C@]4(C)C(CC[C@@]5(C)[C@@H]4CC=C4[C@@H]6CC(C)(C)CC[C@]6(CO)C(O)C[C@]45C)C3(C)C)C(O)C2O)C(O)C(O)C1O (stereo partly specified)	·	-19%	·	·	·	-1%
CCCCC#CC1C=CC(OC(C)=O)C(COC(C)=O)O1 (stereo unspecified)	0%[11.2 µM]	13%[12.4 µM]	-1%[12.4 µM]	?	i[11.5 µM]	·
CO[Si](CCCOCC1CO1)(OC)OC (stereo unspecified)	0%[201 µM]	·	·	-1%[201 µM]	·	·
CCN1C(=O)C(CC(=O)Nc2ccc(OC)cc2)N(CCc2ccccc2)C1=S (stereo unspecified)	-13%	4%	-12%	-2%	-5%	-10%
Cc1cc2oc(=O)c(CC(=O)NCCc3ccccc3F)c(C)c2c2occ(C(C)(C)C)c12	-9%	·	-3%	0%	·	·
Cc1ccc2nc(/C(C#N)=C\c3ccc(Oc4ccc(C(F)(F)F)cc4[N+](=O)[O-])cc3)[nH]c2c1	-1%	3%	-16%	-6%	5%	56µM*
CC1OC(CC(=O)O)CC2=C1C(=O)c1c(O)cccc1C2=O (stereo unspecified)	·	·	·	·	·	11µM*
CCOC(=O)c1cc(CC)sc1NC(=O)COc1ccccc1C	?	·	-1%	1.6µM*[quencher]	·	·
COc1ccc(OC)c(-c2csc(NC(=O)COC(=O)c3ccc(NC(=O)CC#N)cc3)n2)c1	·	15µM*	·	·	·	?
CC[C@H](C)[C@H](NC(=O)[C@H](CCC(=O)O)NC(=O)[C@H](C)NC(=O)[C@@H](NC(=O)[C@H](Cc1cnc[nH]1)NC(=O)[C@@H](NC(=O)[C@H](CCC(=O)O)NC(=O)[C@H](C)NC(=O)[C@@H](NC(=O)[C@H](CC(C)C)NC(=O)[C@H](Cc1cnc[nH]1)NC(=O)[C@H](Cc1cnc[nH]1)NC(=O)[C@H](CC(C)C)NC(=O)[C@H](Cc1c[nH]c2ccccc12)NC(=O)[C@H](Cc1ccccc1)NC(=O)[C@H](CCCNC(=N)N)NC(=O)[C@H](CCCNC(=N)N)NC(=O)[C@H](CCCNC(=N)N)NC(=O)[C@H](CC(C)C)NC(=O)[C@H](CC(=O)O)NC(=O)[C@H](CCC(N)=O)NC(=O)[C@@H](NC(=O)[C@H](CO)NC(=O)[C@H](CCCCN)NC(=O)CNC(=O)[C@H](CCCCN)NC(=O)[C@H](CC(=O)O)NC(=O)[C@H](Cc1cnc[nH]1)NC(=O)[C@H](CC(C)C)NC(=O)[C@H](CC(C)C)NC(=O)[C@H](CCC(N)=O)NC(=O)[C@@H](NC(=O)[C@H](CCC(=O)O)NC(=O)[C@H](CO)NC(=O)[C@@H](NC(=O)[C@H](C)N)C(C)C)[C@@H](C)CC)[C@@H](C)CC)[C@@H](C)CC)[C@@H](C)CC)[C@@H](C)O)C(=O)O	-3%	0%	2%	1%	-1%	·
COc1ccc(NC(=O)c2c(NCc3ccc(C)o3)sc3c2CCCCC3)c(OC)c1	-25%	·	-9%	112µM*[quencher]	·	·
Cc1ccc(NC(=O)CSc2nnc(-c3cccc([S+](=O)([O-])N4CCCC4)c3)n2-c2ccccc2)cc1	·	49%	·	·	·	·
COc1ccc(NC(=O)C23CC4CC(C2)CC(c2ccc(C)cc2)(C4)C3)cc1	-5%	4%	-7%	0%	0%	-23%[57.1 µM]
O=C1c2ccccc2NC(c2cccc(F)c2)N1Cc1ccccc1 (stereo unspecified)	·	-5%	-14%	·	·	-5%[57.1 µM]
CCN(CC)C(=O)c1ccc2c(c1)N(Cc1c(F)cccc1Cl)C(=O)c1ccccc1S2	2%	·	-7%	-1%	·	·
CCOC(=O)Cc1cc(=O)n2[nH]c(-c3ccccc3)c(-c3ccccc3)c2n1	26%	10%	-18%	5%	-6%	?
Cc1ccccc1CSCc1nc2ccccc2[nH]1	-15%[53 µM]	5%	-6%	1.1µM*[quencher]	-1%	-30%
CN(CC(=O)Nc1cccc(F)c1)C(=O)c1cccc(-n2cccc2)c1	·	3.4µM*	·	·	·	32µM*
CCN1CCN(C(=O)CN(CC)S(=O)(=O)c2ccc3ccccc3c2)CC1	·	18%	0%	·	·	4%
O=C(/C=C\c1ccccc1)c1ccccc1O	5%[11.2 µM]	1%[12.4 µM]	1%[12.4 µM]	1%[11.2 µM]	i[11.5 µM]	·
SMILES	TRb SRC2 PPI	APEX1 inh	BLM helicase inh	TR SRC2 fluor cs	RECQ1 helicase	WRN inhibitor
COC1=C/C(=C/c2c(N)n3c(nc2=O)sc2cc(S(C)(=O)=O)ccc23)C=CC1=O	1%	-8%	-2%	-11%	-11%	-2%[11.6 µM]
CCOc1ccc(NC2SC(=O)N(Cc3ccccc3)C2=O)cc1 (stereo unspecified)	-6%	·	-11%	?	·	·
CC1=CCc2c(cc3oc(C)cc(=O)c3c2O)OC1	4%	1%	1%	0%	i	·
COc1ccc(CCNC(=O)C(C)SCC(=O)Nc2ccc(F)cc2)cc1 (stereo unspecified)	·	-5%	·	·	·	7%
CC1C2(C)OC(=N)C(C#N)(C(C)O2)C1(C#N)C#N (stereo unspecified)	?	-2%	-8%	21%	-24%	79µM*
COc1ccc(CCn2c(-n3nc(C)cc3C)nc3c2c(=O)[nH]c(=O)n3C)cc1	·	·	·	·	·	79µM*
Cc1ccc(N(C)C(=O)CC(C)S(=O)(=O)c2ccc3c(c2)NC(=O)CO3)cc1 (stereo unspecified)	-10%	-6%	1%	13µM*[quencher]	·	3%
Cc1ccc2c(c1)N(C(=O)CCC(=O)NCc1cccc(Cl)c1)CC(C)O2 (stereo unspecified)	·	56%	-2%	·	·	2%
CC1CCc2c(sc(NC(=O)/C=C/c3cccs3)c2C(=O)O)C1 (stereo unspecified)	·	12µM*	-6%	·	·	4%
COC(=O)c1cc(C)nc2c1C(=O)C(=O)C=C2N1CCOCC1	·	-8%	8.9µM*	·	·	?
Cc1ccc(NC(=O)CSc2nnc(-c3ccco3)c(-c3ccco3)n2)cc1	1%	?	?	?	?	40µM*
C#CCOc1ccc(/C=C2/C(=O)N(c3cccc(C(=O)O)c3)N=C2C)cc1OC	·	-35%	-13%	·	·	?
Cc1ccc2[nH]c(=O)c(CN(C(=O)c3cccc([N+](=O)[O-])c3)C(C)(C)C)cc2c1	5%	0%	1%	2%	-1%	6%
N#Cc1ccc(CC(=O)c2ccccc2)[nH]c1=O	·	·	·	·	·	56µM*
COc1cc(/C=C2\SC(=S)N(NC(=O)c3ccccc3O)C2=O)ccc1O	·	15%	-7%	·	·	56µM*
c1ccc(-c2csc3ncnc(N4CCN(Cc5ccc6c(c5)OCO6)CC4)c23)cc1	·	13%	-2%	·	·	2%
N=C1/C(=C/c2ccco2)C(=O)N=C2SC(CC(=O)N3CCCC3)=NN12	·	-27%	-27%	·	·	50µM*
CCCCn1cc(S(=O)(=O)c2ccc(Cl)cc2)c(=O)c2cc(F)c(N3CCCC(C)C3)cc21 (stereo unspecified)	-15%	·	-3%	100µM*[quencher]	·	·
S=c1[nH]nc(-c2cccnc2)n1/N=C/C=C/c1ccco1	0%	-14%	20µM*	-5%	?	?
CCCCCn1c(NC(=O)c2ccco2)c(S(=O)(=O)c2ccc(C)cc2)c2nc3ccccc3nc21	-2%	-9%	?	1%	6%	-29%
Cc1cc(C)c2c(=N)c3ccccc3n(CCCCCCCCn3c4ccccc4c(=N)c4c(C)cc(C)nc43)c2n1	·	·	·	·	·	50µM*
COc1cccc(NS(=O)(=O)c2ccc3c(c2)C2C=CCC2C(c2ccc(C(=O)O)cc2)N3)c1 (stereo unspecified)	3%	-5%	-22%	-4%	-9%	45µM*
N#C/C(=C\C1=C(N2CCOCC2)C(=C\c2ccc(Cl)cc2)/CC1)C(=O)Nc1ccccc1F	40µM*	0%	63%	50µM*[fluorescent]	-26%	-30%[57.1 µM]
O=c1n(Cc2ccccc2)nc2n1-c1ccccc1OC2	-3%	·	-1%	10µM*[quencher]	·	·

Source: PubChem BioAssay (National Center for Advancing Translational Sciences (NCATS))
